High-throughput results deposited in PubChem by several laboratories.
Sampled rows, rich in hits. Any-hit rate of the full collection: about 32%.
PostGolgi yeast = phenotypic screen on post-Golgi transport, primary screen | actives 0.9% (n = 98,000) | post-Golgi transport phenotypic cell assay | inhibition, % at 10 µM | AID 739, 2007;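 note: yeast cells grown in 1536-well plates; yeast grown about 18 h at 30C before absorbance read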
CYP2C19 act = human CYP2C19 activators, primary screen, biochemical, luminescence. Cytochrome P450 2C19 (Homo sapiens), P33261. recombinant CYP2C19, luciferin-H EGE luminescence; stronger effect = higher value; 0 = fully inhibited enzyme, 1 = untreated enzyme. activation factor at 5 µM. 96,000 tested, under 10 active;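 active = activation factor of at least 2 at 5 µM in the primary screen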;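 note: 0 = wells with 2.5 mM tranylcypromine and 1 = vehicle-only wells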
Target sequence (P33261 whole entry, looked up): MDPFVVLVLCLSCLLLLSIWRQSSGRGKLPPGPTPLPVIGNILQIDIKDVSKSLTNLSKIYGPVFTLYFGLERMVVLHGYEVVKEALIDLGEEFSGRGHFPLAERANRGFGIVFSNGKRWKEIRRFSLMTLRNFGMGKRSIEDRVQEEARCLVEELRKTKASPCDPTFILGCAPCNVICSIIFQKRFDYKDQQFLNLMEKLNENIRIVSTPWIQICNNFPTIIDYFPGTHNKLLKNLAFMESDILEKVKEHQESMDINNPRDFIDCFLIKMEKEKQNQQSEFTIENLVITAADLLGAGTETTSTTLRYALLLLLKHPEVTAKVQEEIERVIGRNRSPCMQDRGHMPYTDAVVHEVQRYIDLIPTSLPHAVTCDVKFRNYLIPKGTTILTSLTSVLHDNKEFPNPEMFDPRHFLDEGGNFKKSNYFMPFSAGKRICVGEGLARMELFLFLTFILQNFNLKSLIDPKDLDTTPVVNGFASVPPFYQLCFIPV
PostGolgi ctrl = growth inhibition of yeast control strain, primary screen, counter-screen for post-Golgi transport modulator project; actives 5% (n = 98,000); AID 738, 2007; efflux-deficient yeast background strain, growth absorbance A615, 16 h; inhibition, % at 10 µM
CYP2C9 inh = blockers of cytochrome P450 2C9 activity – biochemical, luminescence, ADME assay, primary screen. actives 20% (n = 96,000). CYP2C9 Supersomes, luciferin-H conversion. P11712. inhibition, % at 5 µM;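 active = blocking of liver enzyme CYP2C9 beyond about 50% at 5 µM, limit read from the data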
CYP2C19 inh = blockers of cytochrome P450 2C19 activity – biochemical, luminescence, ADME assay, primary screen; P33261; CYP2C19 Supersomes, luciferin-H EGE luminescence, 30 min; inhibition, % at 5 µM; actives 21% (n = 96,000); AID 778, 2007;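 active = CYP2C19 inhibition above a set limit at 5 µM in the primary screen, cut at about 50% in these data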;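 note: plate controls were negative control wells for no effect and 2.5 mM tranylcypromine positive control for full effect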
CYP2C9 activ = human CYP2C9 activators, primary screen, biochemical, luminescence. Cytochrome P450 2C9 (Homo sapiens), P11712. recombinant CYP2C9, luciferin-H conversion; stronger effect = higher value; factor 1 = untreated enzyme, 0 = blocked. activation factor at 5 µM. actives 1.4% (n = 96,000). AID 1024, 2008;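 active = activation factor of 2 or more for CYP2C9 at a 5 µM dose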;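 note: 0 = sulfaphenazole-blocked wells and 1 = vehicle-only wells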
Active calls of the source: *; . = no result shown. Cut-off read from the data, not from the text of the source, unless noted: active = inhibition above about 30%; inactive = the rest.

SMILES	PostGolgi yeast	CYP2C19 act	PostGolgi ctrl	CYP2C9 inh	CYP2C19 inh	CYP2C9 activ
CC(C)C(OC(=O)CN1C(=O)COc2ccccc21)C(=O)NC1CCCC1 (stereo unspecified)	-1	0.8	4	24	18	0.8
Cn1c(C(=O)NCc2cccs2)cc2oc3ccccc3c21	0	0.5	5	79*	51*	0.2
COc1ccc(-c2nc(CS(=O)CC(=O)NCCC3=CCCCC3)c(C)o2)cc1 (stereo unspecified)	-3	0.6	12	49	41	0.5
O=C1CN(c2nnnn2-c2ccccc2)CCN1	0	1.2	23	-8	-17	1.1
O=C(NCc1ccc2c(c1)OCO2)c1ccc(COc2cccc(Cl)c2)o1	6	0.4	60*	88*	64*	0.1
CCn1c(SCc2ccccc2)nnc1C1CCN(S(=O)(=O)c2ccc(OC)cc2)CC1	-3	0.8	8	-105	20	2*
O=C(CSc1nccn1Cc1ccccc1)NCc1ccccc1	8	0.1	3	56*	89*	0.4
C/C(=C\C(=O)c1ccc(Br)cc1)NCc1ccc(C)cc1	-9	0.9	23	22	10	0.8
C=CCOn1c(=O)c(-c2cccs2)[n+]([O-])c2ccccc21	-3	0.4	26	68*	57*	0.3
O=C(NCc1cccs1)C1CCCN(S(=O)(=O)c2ccc(Br)s2)C1 (stereo unspecified)	-2	1	4	-31	-3	1.3
CC(C)Cc1ccc(C(C)C(=O)N2CCOCC2)cc1 (stereo unspecified)	-6	0.8	12	66*	21	0.3
O=C(c1cc(Cl)cc(Cl)c1)N1CCOCC1	-2	1	6	-23	-3	1.2
Cc1cc(S(=O)(=O)Nc2cccnc2)c(C)s1	3	0.6	0	24	42	0.8
COc1ccccc1-c1ccc(Nc2cccc(C(C)=O)c2)nn1	-6	0.2	-1	-49	80*	1.5
CCCn1c(CNS(=O)(=O)c2ccc(C)cc2)nc2ccccc21	0	0.6	13	-23	36	1.2
CN1CCN(C(=O)c2ccc3c(=O)n(Cc4ccco4)c(=S)[nH]c3c2)CC1	-1	0.8	8	43	24	0.6
O=[N+]([O-])c1c(C(Cl)Cl)nn(-c2ccccc2)c1N1CCCC1	-1	0.4	31*	38	56*	0.6
Cc1ccc(C)c2[nH]c(=O)c(CN(Cc3ccc4c(c3)OCO4)Cc3nnnn3Cc3ccco3)cc12	-1	0.6	6	75*	38	0.2
CCN=C1SC(CC(=O)NCCc2ccc(OC)c(OC)c2)C(=O)N1CC (stereo unspecified)	-3	0.8	26	22	17	0.8
CNc1c([N+](=O)[O-])cnn1-c1ccccc1Cl	1	0.8	5	24	16	0.8
COc1ccc(OC)c(C(O)c2nc3ccccc3n2C(C)C)c1 (stereo unspecified)	1	0.3	6	37	74*	0.6
COC(=O)c1sc(NC(=O)COc2ccccc2)nc1C	22	0.3	7	94*	71*	0.1
COC(=O)c1[nH]c2ccc(Br)cc2c1NC(=O)CN1CCN(C2CCCCC2)CC1	-7	0.6	3	18	39	0.8
Cc1ccc2oc(=O)c3cnn(CC(=O)NCCC(C)C)c3c2c1	-2	0.9	-4	18	14	0.8
CCCc1nc2sc3c(c2c(=O)n1N)CCC3	6	0.3	-1	-6	74*	1.1
SMILES	PostGolgi yeast	CYP2C19 act	PostGolgi ctrl	CYP2C9 inh	CYP2C19 inh	CYP2C9 activ
CN(C(=O)c1cc2n(n1)C(C(F)(F)F)CC(c1ccco1)N2)c1ccccc1 (stereo unspecified)	-2	0.7	-2	14	31	0.9
Brc1ccccc1-c1nnc(CSc2nncn2-c2ccccc2)o1	7	0.3	24	-136	68*	2.4*
Cc1ccc(S(=O)(=O)C2(C(=O)Nc3cccc(F)c3)CC2)cc1	-3	0	3	39	95*	0.6
COc1cc(C(=O)Nc2nnc(CC(=O)N3CCOCC3)s2)cc(OC)c1OC	-5	1.1	11	19	-6	0.8
CN(C)S(=O)(=O)c1ccc(NC(=O)C2COc3ccccc3O2)cc1 (stereo unspecified)	2	.	10	.	.	.
Cc1ccc(NC(=O)CS(=O)CC(=O)NCCCc2ccccc2)cc1Cl (stereo unspecified)	-4	1	4	35	3	0.7
Cc1ccc(-c2noc(-c3ccccc3C(=O)N3CCCC3)n2)cc1	1	0.7	21	33	27	0.7
CSc1cc(-c2ccc(Cl)cc2)c(C(=O)N2CCCC2)s1	-6	0.9	11	16	10	0.8
CCCS(=O)(=O)N1CCCC(C(=O)N2CCN(c3ccccn3)CC2)C1 (stereo unspecified)	7	1	3	3	2	1
Cc1ccc(Cl)cc1NC(=O)c1cnn2c1NC(c1ccco1)CC2C(F)(F)F (stereo unspecified)	41*	0.9	58*	44	12	0.6
N#Cc1nc(-c2ccco2)oc1NCc1cccnc1	7	0.6	-2	15	37	0.9
COCCSc1nc2c(c(=O)[nH]c(=O)n2C)n1CCC(C)C	-6	1	14	33	-5	0.7
COc1cc(OC)c(C2Oc3nc(SC)nnc3-c3ccccc3N2C(C)=O)cc1OC (stereo unspecified)	-4	0.9	7	22	9	0.8
Cc1cccc(SCc2noc(C(=O)NC(C)C)c2C(=O)O)c1	0	0.9	2	55*	13	0.4
COc1ccc(F)cc1S(=O)(=O)N1CCN(Cc2ccc3c(c2)OCO3)CC1	2	0.4	24	28	56*	0.7
COc1ccc(/C=N/Nc2snc(SC)c2C#N)cc1OC	1	0.4	5	61*	62*	0.4
CN(C(=O)C1CCOC1)c1nnc(-c2ccccn2)s1 (stereo unspecified)	6	1	-9	-6	-4	1.1
Cc1ccc(C)c(NC(=O)CN(C)C(=O)CCN2C(=O)c3ccccc3C2=O)c1	9	0.9	5	8	8	0.9
Clc1ccc(OCCOCCN2CCCCC2)c(Br)c1	42*	0.7	26	11	30	0.9
Cc1cnc(NC(=O)COc2ccccc2)s1	10	0.3	9	34	66*	0.7
Cn1c(=O)[nH]c(=O)c2c1nc(N1CCCCC1)n2CC(O)CN1CCCCC1 (stereo unspecified)	19	1	-4	-11	0	1.1
